Data from PubChem BioAssay (Tox21).
Records with an inconclusive call do not appear. The source made the active and inactive calls. Unless noted, the call rests on the fitted dose curve.

Assays:
[1] = Nuclear factor erythroid 2-related factor 2/antioxidant responsive element (Nrf2/ARE) small molecule agonists: qHTS cell viability counter screen in human keratinocytes (AID 1919968; active means well fitted curve in the direction sought with a large enough effect in the repeat runs; an effect the other way counts as inactive or inconclusive; further: nearly all actives have a fitted effect of over 55% in size; further: potency means the concentration at half of the fitted maximal effect)
How it was run: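 Viability counter-screen: KeratinoSens reporter cells, DMSO-delivered compounds, 23 h at 37 C, CellTiter-Fluor fluorescence.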

[2] = Nuclear factor erythroid 2-related factor 2/antioxidant responsive element (Nrf2/ARE) small molecule agonists: luciferase reporter gene qHTS assay in human keratinocytes (AID 1919969); further: nearly all actives have a fitted effect of over 35% in size; further: potency means the concentration at half of the fitted maximal effect
[3] = biological target: Gonadotropin-releasing hormone receptor (Homo sapiens) (UniProt P30968); assay: Human gonadotropin-releasing hormone receptor (GnRHR) small molecule agonists, calcium flux assay in GnRHR-HEK293 cells (AID 1920063); further: nearly all actives have a fitted effect of over 35% in size; further: potency means the concentration at half of the fitted maximal effect
How it was run: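 Tox21-format agonist screen using human GnRHR-expressing HEK293 cells and a fluorescent calcium dye; kinetic 3-min fluorescence reading after compound addition, 15-point concentration series run in triplicate.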

[4] = biological target: KiSS-1 receptor (Homo sapiens) (UniProt Q969F8); assay: Human kisspeptin (KISS1R) small molecule agonists, calcium flux assay in KISS1R-HEK293 cells (AID 1920064; active means well fitted curve in the direction sought with a large enough effect in the repeat runs; an effect the other way counts as inactive or inconclusive)
How it was run: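 Intracellular calcium mobilization in KISS1R-HEK293 cells was recorded by fluorescence (Ex/Em 480/540) for 3 min following compound addition to cells pre-loaded 1 h with calcium dye.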

[5] = G protein-coupled receptor (GPCR) small molecule agonists, calcium flux assay: HEK293 wild type cell line counter screen (AID 1920065)
How it was run: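 In this agonist-mode screen, ATP is the positive control and DMSO the vehicle. Cells grow 18 h before a 1 h dye incubation at 37 C; signal is taken at Ex/Em 480/540 over 3 min.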

[6] = p53 small molecule agonists, cell-based qHTS assay with human liver microsomes (AID 1963577);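 further: p53 response element beta-lactamase reporter cells with liver microsomes plus NADPH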
How it was run: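 p53RE-bla cells; 5 h settle, 37 C/5% CO2; cpd + HLM 0.5 mg/mL + NADPH 0.5 mg/mL (final); 16 h 37 C; LiveBLAzer 2 h RT dark; fluorescence readout.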

[7] = p53 small molecule agonists, cell-based qHTS assay with human liver microsomes: qHTS cell viability counter screen (AID 1963579); further: nearly all actives have a fitted effect of over 45% in size; further: potency means the concentration at half of the fitted maximal effect
How it was run: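 Luminescent CellTiter-Glo read-out, 30 min at room temperature, gauged cytotoxicity in p53RE-bla cells exposed 16 h at 37 C to DMSO-dissolved compounds with metabolic activation by human liver microsomes and NADPH, each 0.5 mg/mL final.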

[8] = p53 small molecule agonists, cell-based qHTS assay with rat liver microsomes: qHTS cell viability counter screen (AID 1963580); further: nearly all actives have a fitted effect of over 45% in size
How it was run: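 HCT-116 p53RE-bla, 4,000 cells/well, 5 h pre-incubation; cpd + rat liver microsomes 0.5 mg/mL + NADPH 0.5 mg/mL (final); 16 h, 37 C; CellTiter-Glo, 30 min RT; luminescence.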

[9] = p53 small molecule agonists, cell-based qHTS assay: qHTS cell viability counter screen (AID 1963581); further: nearly all actives have a fitted effect of over 45% in size; further: potency means the concentration at half of the fitted maximal effect
How it was run: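 Compounds are pinned onto HCT-116 p53RE-bla cells and left 16 h at 37 C. Following the reporter FRET read, ATP is quantified by CellTiter-Glo luminescence after 30 min at room temperature.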

[10] = p53 small molecule agonists, cell-based qHTS assay (AID 1963582; active means well fitted activation curve with a large enough effect in the signal ratio in the repeat runs, not every such curve was filed as active; the % refers to the signal ratio)
How it was run: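 Agonist activity was scored from beta-lactamase FRET fluorescence in p53RE-bla cells treated 16 h at 37 C with compounds in DMSO, substrate incubation being 2 h at room temperature.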

[11] = cAMP Responsive Elements (CRE) small molecule agonists, cell-based qHTS assay (AID 1963590)
How it was run: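 FRET-based beta-lactamase readout (LiveBLAzer B/G, 2 h RT) quantified CRE activation in HEK 293T CRE-bla cells after 3 h treatment with DMSO-dissolved compounds.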

[12] = cAMP Responsive Elements (CRE) small molecule antagonists, cell-based qHTS assay (AID 1963591; active means well fitted inhibition curve with a large enough effect in the signal ratio in the repeat runs, not every such curve was filed as active; the % refers to the signal ratio)
How it was run: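 qHTS in CRE-bla HEK 293T cells: compound in DMSO, then 0.25 uM NKH477 (final), 3 h at 37 °C/5% CO2; beta-lactamase FRET read-out after 2 h substrate incubation.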

[13] = biological target: Beta-2 adrenergic receptor (Homo sapiens) (UniProt P07550); assay: Adrenergic beta2 receptor (ADRB2) small molecule antagonists, cell-based qHTS assay (AID 1963592); further: series mostly up to about 92 µM; nearly all actives have a fitted effect of over 50% in size
How it was run: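 Cells (CHO, stable ADRB2 overexpression) incubated 18-20hr at 37C; compounds added from DMSO; agonist mix (1nM isoproterenol, 100uM IBMX, 25uM Ro-20-1724) added; 0.5hr RT; d2-cAMP and anti-cAMP-cryptate added; 1hr RT; 665/615 nm read.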

[14] = biological target: D(2) dopamine receptor (Homo sapiens) (UniProt P14416); assay: Dopamine D2 receptor (DRD2) small molecule agonists, cell-based qHTS assay (AID 1963594); further: nearly all actives have a fitted effect of over 35% in size
How it was run: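 cAMP accumulation in DRD2-HEK293 cells measured by HTRF after 1 h detection; compounds added 10 min before NKH477 (200nM […]) forskolin-analogue stimulation, 30 min at room temperature, with Ro20-1724 present at 0.1 mM final.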

[15] = biological target: D(2) dopamine receptor (Homo sapiens) (UniProt P14416); assay: Dopamine D2 receptor (DRD2) small molecule antagonists, cell-based qHTS assay (AID 1963595; active means well fitted inhibition curve with a large enough effect in the signal ratio in the repeat runs, with a control signal flat; the % refers to the signal ratio; further: potency means the concentration at half of the fitted maximal effect)
How it was run: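 Readout: HTRF cAMP, cAMP-d2 competing with cellular cAMP for anti-cAMP cryptate, read after 1 h. Cells: DRD2-HEK293. Conditions: 0.1 mM Ro20-1724, 12 nM quinpirole, 200 nM NKH477, 30 min RT.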

[16] = biological target: 5-hydroxytryptamine receptor 2A (Homo sapiens) (UniProt P28223); assay: 5-hydroxytryptamine receptor 2A (HTR2A) small molecule antagonists, cell-based qHTS assay (AID 1963586); further: nearly all actives have a fitted effect of over 45% in size; further: potency means the concentration at half of the fitted maximal effect
How it was run: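 Antagonist-mode intracellular calcium assay: DOI (4 nM) added after 5 min compound pre-incubation at room temperature to dye-loaded HTR2A-CHO cells. Fluorescence followed for 3 min, sampled every second.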

[17] = biological target: 5-hydroxytryptamine receptor 2A (Homo sapiens) (UniProt P28223); assay: 5-hydroxytryptamine receptor 2A (HTR2A) small molecule agonists, cell-based qHTS assay (AID 1963587); further: nearly all actives have a fitted effect of over 30% in size
How it was run: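 Kinetic calcium-flux fluorescence (2 min, 1 sec intervals) after compound addition in agonist mode. HTR2A-CHO cells were cultured 18 h, then dye-loaded 1 h at 37 C.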

[18] = biological target: Muscarinic acetylcholine receptor M1 (Homo sapiens) (UniProt P11229); assay: Cholinergic receptor muscarinic 1 (CHRM1) small molecule antagonists, cell-based qHTS assay (AID 1963588); further: nearly all actives have a fitted effect of over 40% in size; further: potency means the concentration at half of the fitted maximal effect
How it was run: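 CHRM1-CHO calcium-flux assay, antagonist mode. Cells were seeded 18 h, dye-loaded 1 h at 37 C and given compound for 5 min at RT, then acetylcholine was added at 50nM. FDSS fluorescence was read 3 min; 15 concentrations, three runs.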

[19] = biological target: Muscarinic acetylcholine receptor M1 (Homo sapiens) (UniProt P11229); assay: Cholinergic receptor muscarinic 1 (CHRM1) small molecule agonists, cell-based qHTS assay (AID 1963589); further: nearly all actives have a fitted effect of over 35% in size
How it was run: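 Stable CHRM1-CHO cells (human receptor) were incubated 18 h, dye-loaded for 1 h at 37 C and exposed to test compounds for agonist activity, with calcium-dependent fluorescence followed kinetically.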

Measured: Potency

Sequence of KiSS-1 receptor (Homo sapiens) (Q969F8 whole entry, looked up): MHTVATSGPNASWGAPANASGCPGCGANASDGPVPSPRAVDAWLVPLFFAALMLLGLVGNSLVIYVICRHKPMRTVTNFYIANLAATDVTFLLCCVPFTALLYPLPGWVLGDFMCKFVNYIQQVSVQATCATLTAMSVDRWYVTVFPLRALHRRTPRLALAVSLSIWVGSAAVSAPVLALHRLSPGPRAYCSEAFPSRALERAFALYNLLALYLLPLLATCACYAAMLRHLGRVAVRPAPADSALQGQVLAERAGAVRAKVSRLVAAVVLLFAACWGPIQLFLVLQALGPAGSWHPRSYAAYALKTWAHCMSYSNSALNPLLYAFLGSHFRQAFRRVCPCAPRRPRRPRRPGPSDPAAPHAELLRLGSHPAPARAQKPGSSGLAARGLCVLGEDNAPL
Sequence of Gonadotropin-releasing hormone receptor (Homo sapiens) (P30968 whole entry, looked up): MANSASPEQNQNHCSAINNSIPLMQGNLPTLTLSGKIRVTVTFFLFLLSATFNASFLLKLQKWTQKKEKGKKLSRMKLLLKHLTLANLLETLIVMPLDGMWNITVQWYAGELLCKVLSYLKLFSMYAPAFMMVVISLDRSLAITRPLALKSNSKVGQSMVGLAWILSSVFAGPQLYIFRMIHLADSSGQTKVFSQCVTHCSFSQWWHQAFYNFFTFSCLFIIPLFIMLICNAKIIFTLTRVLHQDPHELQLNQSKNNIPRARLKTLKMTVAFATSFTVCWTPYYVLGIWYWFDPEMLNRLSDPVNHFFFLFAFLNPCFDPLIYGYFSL
Sequence of Muscarinic acetylcholine receptor M1 (Homo sapiens) (P11229 whole entry, looked up): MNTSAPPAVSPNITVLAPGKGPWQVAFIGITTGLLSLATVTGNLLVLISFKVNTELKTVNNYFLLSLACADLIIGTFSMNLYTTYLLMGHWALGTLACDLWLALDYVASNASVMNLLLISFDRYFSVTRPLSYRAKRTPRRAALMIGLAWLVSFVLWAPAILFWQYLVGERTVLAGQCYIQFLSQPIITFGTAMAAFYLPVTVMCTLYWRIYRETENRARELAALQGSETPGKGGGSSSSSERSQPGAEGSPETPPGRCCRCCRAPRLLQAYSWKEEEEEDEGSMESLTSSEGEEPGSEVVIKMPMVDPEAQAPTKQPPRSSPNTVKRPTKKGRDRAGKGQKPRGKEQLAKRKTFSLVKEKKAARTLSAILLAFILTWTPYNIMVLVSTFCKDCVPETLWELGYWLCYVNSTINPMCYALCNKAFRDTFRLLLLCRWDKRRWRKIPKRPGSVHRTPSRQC
Sequence of D(2) dopamine receptor (Homo sapiens) (P14416 whole entry, looked up): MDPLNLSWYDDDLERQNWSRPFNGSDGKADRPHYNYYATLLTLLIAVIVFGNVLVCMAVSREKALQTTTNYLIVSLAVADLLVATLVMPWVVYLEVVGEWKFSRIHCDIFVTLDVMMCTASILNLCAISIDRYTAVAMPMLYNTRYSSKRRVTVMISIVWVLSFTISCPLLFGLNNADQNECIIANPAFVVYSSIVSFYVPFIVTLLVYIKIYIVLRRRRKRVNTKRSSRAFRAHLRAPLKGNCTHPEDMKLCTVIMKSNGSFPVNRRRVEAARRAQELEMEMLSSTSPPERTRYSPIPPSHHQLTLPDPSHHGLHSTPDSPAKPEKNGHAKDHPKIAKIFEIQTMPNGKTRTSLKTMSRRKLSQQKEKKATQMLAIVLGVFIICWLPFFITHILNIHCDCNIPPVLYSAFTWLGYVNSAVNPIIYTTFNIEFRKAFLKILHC
Sequence of 5-hydroxytryptamine receptor 2A (Homo sapiens) (P28223 whole entry, looked up): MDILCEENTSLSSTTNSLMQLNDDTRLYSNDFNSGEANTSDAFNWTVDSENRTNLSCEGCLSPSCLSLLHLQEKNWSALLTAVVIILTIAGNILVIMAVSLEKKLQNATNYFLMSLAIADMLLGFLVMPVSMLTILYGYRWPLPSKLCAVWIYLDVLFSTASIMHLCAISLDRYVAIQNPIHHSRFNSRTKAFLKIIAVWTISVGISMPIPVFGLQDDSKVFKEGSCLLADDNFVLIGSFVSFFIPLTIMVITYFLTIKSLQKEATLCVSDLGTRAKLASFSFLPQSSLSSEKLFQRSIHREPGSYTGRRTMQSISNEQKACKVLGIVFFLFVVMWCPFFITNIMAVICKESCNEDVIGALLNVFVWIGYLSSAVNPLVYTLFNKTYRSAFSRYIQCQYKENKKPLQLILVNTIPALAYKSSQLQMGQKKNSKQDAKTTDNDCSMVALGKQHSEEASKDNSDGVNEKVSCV
Sequence of Beta-2 adrenergic receptor (Homo sapiens) (P07550 whole entry, looked up): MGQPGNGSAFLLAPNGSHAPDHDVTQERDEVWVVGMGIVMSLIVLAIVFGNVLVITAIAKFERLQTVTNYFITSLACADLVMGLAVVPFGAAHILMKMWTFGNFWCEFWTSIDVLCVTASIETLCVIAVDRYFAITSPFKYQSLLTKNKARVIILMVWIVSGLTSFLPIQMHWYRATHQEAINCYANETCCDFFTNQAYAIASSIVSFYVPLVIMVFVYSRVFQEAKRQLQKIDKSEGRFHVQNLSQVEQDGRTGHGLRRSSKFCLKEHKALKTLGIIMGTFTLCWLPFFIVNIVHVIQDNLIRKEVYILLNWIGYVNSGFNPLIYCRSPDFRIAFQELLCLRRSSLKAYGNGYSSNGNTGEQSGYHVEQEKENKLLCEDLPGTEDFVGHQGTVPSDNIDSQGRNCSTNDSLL

COc1ncnc(NS(=O)(=O)c2ccc(N)cc2)c1OC
not listed: [16] | [17] | [18] | [19]
inactive: all other assays above

O=C1CCCN1CCO
not listed: [9] | [10] | [11] | [12]
inactive: all other assays above

CC1(c2ccccc2)OC(C(=O)O)=CC1=O (stereo not drawn)
not listed: [10] | [16]
inactive: all other assays above

CCOCCn1c(C2CCN(CCc3ccc(C(C)(C)C(=O)O)cc3)CC2)nc2ccccc21
not listed: [7] | [9] | [17] | [18]
inactive: all other assays above

C[C@H]1C[C@H]2[C@@H]3CCC4=CC(=O)C=C[C@]4(C)[C@@]3(F)[C@@H](O)C[C@]2(C)[C@@]1(O)C(=O)COP(=O)(O)O
not listed: [12] | [16] | [17] | [18] | [19]
inactive: all other assays above

CCN(CC)C(C)=O
not listed: [7] | [14] | [18]
inactive: all other assays above

O=C(O)C1(C(=O)O)CCC1.[NH2-].[NH2-].[Pt+2]
not listed: [9] | [12] | [14] | [18] | [19]
inactive: all other assays above

Cc1ccc2c(c1[N+](=O)[O-])C(=O)c1ccccc1C2=O
active: [2] 16.9 µM
not listed: [10] | [11] | [14]
inactive: all other assays above

Cc1ccnc2ccccc12
active: [2] 68.4 µM
not listed: [7] | [10] | [11] | [13]
inactive: all other assays above

O=C1CCC(C2CCCCC2)CC1
not listed: [10] | [12] | [14]
inactive: all other assays above

Nc1[nH]c(=O)ncc1F
not listed: [8] | [12] | [16] | [17] | [18] | [19]
inactive: all other assays above

N#CCc1ccccc1[N+](=O)[O-]
not listed: [10]
inactive: all other assays above

CCCCCCCCCCCC(=O)NCCCN(C)C
active: [1] 27.3 µM | [3] 30.9 µM | [7] 45.8 µM | [9] 32.4 µM | [16] 1.68 µM | [18] 8.4 µM
not listed: [8] | [10] | [11] | [12] | [15]
inactive: all other assays above

CN(C)C(=O)C1(N2CCCCC2)CCN(CC[C@@]2(c3ccc(Cl)c(Cl)c3)CN(C(=O)c3ccccc3)CCO2)CC1
inactive: [2] | [3] | [4] | [5] | [6] | [7] | [17] | [19] | [13]
active: [1] 22.7 µM | [15] 64.1 µM

CNC(=O)c1cc(Oc2ccc(NC(=O)Nc3ccc(Cl)c(C(F)(F)F)c3)cc2)ccn1
active: [1] 26.6 µM
not listed: [7] | [10] | [11] | [12] | [16]
inactive: all other assays above
